Assay outcomes (PubChem BioAssay)
In the library only some 1.3% were active in any assay of this set; here they are far more common.
VACV mCherry inh: qHTS for Stage-Specific Inhibitors of Vaccinia Orthopoxvirus: mCherry Reporter Primary qHTS. Vaccinia virus mCherry reporter infection, fluorescence. Potency, µM (titrated, usually from 36.5 µM), for inactives: at the highest dose activity change, negative = inhibition, actives largely listed as inhibitors. actives 0.63% (n = 310,000). AID 720579, 2013; calls by dose curve; tested in A549 cells; further: on the % scale 0 is the no-effect control and ±100 the full control effect; nearly all actives have a fitted effect of over 35% in size
AMA1 RON2 block: qHTS for Inhibitors of AMA1-RON; Towards Development of Antimalarial Drug Lead: Primary Screen. actives 0.2% (n = 360,000). Plasmodium falciparum AMA1 (3D7) - RON2 peptide interaction. Potency, µM (highest dose often 58.2 µM), for the others: at the highest dose activity change, negative = inhibition, actives largely listed as inhibitors. AlphaScreen AMA1-biotinylated RON2 peptide binding;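 further: 0% = vehicle wells and -100% = peptide control; nearly all actives have a fitted effect of over 45% in size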
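AMA1 (3D7) with his tag at 25 nM final met compounds first, then biotinylated RON2 peptide at 25 nM; detection used donor plus acceptor beads, 10 µg/mL apiece, read by AlphaScreen after 30 min at room temperature.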
AmpC detergent: qHTS Inhibitors of AmpC Beta-Lactamase (assay with detergent); AmpC hydrolysis of nitrocefin, absorbance 480 nm, 0.01% Triton; Potency, µM (series often up to 114 µM), for inactives: top-dose activity change, negative = inhibition, most hits filed as inhibitors; actives 0.041% (n = 370,000);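 further: 0% = no-compound wells and -100% = no-enzyme wells; nearly all actives have a fitted effect of over 25% in size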
Target sequence (P00811 whole entry, looked up): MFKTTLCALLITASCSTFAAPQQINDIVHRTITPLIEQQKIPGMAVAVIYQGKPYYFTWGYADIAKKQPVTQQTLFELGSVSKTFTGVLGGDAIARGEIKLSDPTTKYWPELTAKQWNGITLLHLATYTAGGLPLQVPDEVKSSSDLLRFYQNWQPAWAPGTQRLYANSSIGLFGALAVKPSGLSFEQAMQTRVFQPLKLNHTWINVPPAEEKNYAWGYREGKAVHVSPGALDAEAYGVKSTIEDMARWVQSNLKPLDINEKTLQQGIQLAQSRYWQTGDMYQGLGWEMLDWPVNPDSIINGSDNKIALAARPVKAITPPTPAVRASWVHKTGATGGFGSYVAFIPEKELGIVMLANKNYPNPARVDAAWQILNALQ
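20 mM phosphate pH 7.0 + 0.01% (detergent screen) or 0.0001% Triton X-100; 5.3 nM AmpC reagent; cpd preinc 15 min RT; nitrocefin (800 uM stock) to start; A480 q20 s × 4 min; Activity was normalised to no-enzyme and no-compound control wells.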
VACV Venus inh: qHTS for Stage-Specific Inhibitors of Vaccinia Orthopoxvirus: Venus Reporter Primary qHTS; Vaccinia virus Venus reporter expression, fluorescence; Potency, µM (doses to about 36.5 µM), without a hit: at the highest dose activity change, negative = inhibition, hits mostly inhibitors; actives 0.46% (n = 330,000); AID 720580, 2013; calls by dose curve; tested in A549 cells; further: on the % scale 0 is the no-effect control and ±100 the full control effect; nearly all actives have a fitted effect of over 30% in size
AmpC inh no detg: qHTS Inhibitors of AmpC Beta-Lactamase (assay without detergent). P00811. AmpC nitrocefin hydrolysis, absorbance 480 nm, 0.0001% Triton. Potency, µM (titrated, usually from 57.1 µM), for the others: at the highest dose activity change, negative = inhibition, most hits filed as inhibitors. actives 0.52% (n = 330,000);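 further: plate controls were no compound for no effect and no enzyme for full effect; nearly all actives have a fitted effect of over 20% in size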
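20 mM phosphate pH 7.0 + 0.01% (detergent screen) or 0.0001% Triton X-100; 5.3 nM AmpC reagent; cpd preinc 15 min RT; nitrocefin (800 uM stock) to start; A480 q20 s × 4 min; Activity was normalised to no-enzyme and no-compound control wells.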
SARS PLP yeast: qHTS of Yeast-based Assay for SARS-CoV PLP | actives 0.19% (n = 330,000) | Potency, µM (titrated, usually from 32.9 µM), without a hit: top-dose activity, positive = growth rescue, hits mostly activators | S. cerevisiae expressing SARS-CoV PLpro, growth rescue | AID 485353, 2010; calls by dose curve; further: 0% is about no effect; nearly all actives have a fitted effect of over 55% in size
An asterisk follows results filed as active; i = inactive; ? = inconclusive; nt = no result given; [ ] = remark or other dose. Unless noted, the call rests on the fitted dose curve; in most records, active means well fitted curve in the direction sought with a large enough effect; inconclusive means small, poorly fitted or top-dose-only effect, or another doubt; inactive means no such curve, though single readings can be large; an effect the other way counts as inactive or inconclusive. Potency means the concentration at half of the fitted maximal effect.

SMILES	VACV mCherry inh	AMA1 RON2 block	AmpC detergent	VACV Venus inh	AmpC inh no detg	SARS PLP yeast
O=C1NC(=Nc2ccc3ccccc3c2)S/C1=C/c1ccco1	nt	-8%	2%	nt	32µM*	1%
COc1cccc(-c2cc3c(c(OC)c2)OCCN(S(=O)(=O)c2ccccc2OC(F)(F)F)C3)n1	-16%	nt	nt	-6%	nt	nt
Cc1c(Br)cnc2ccccc12	-8%	nt	nt	-7%	nt	nt
COc1ccc(C(=O)c2coc3ccc(O)c(CN4CCCCC4)c23)cc1	i	0%	3%	-16%	40µM*	28%
O=C(NCC1(N2CCCCC2)CCCCC1)c1ccc(-n2cc(NC(=O)c3cccnc3)cn2)cc1	-12%	nt	nt	-17%	nt	nt
O=C(NCc1nnc2n1CCN(Cc1cc(F)cc(F)c1)CC2)c1cccc(F)c1	?	nt	nt	-26%	nt	nt
COC1=C(C)C(=O)C2=C(C1=O)C1C3CC4=C(C(=O)C(OC)=C(C)C4=O)C(CNC(=O)C(C)=O)N3C(C#N)C(C2)N1C (stereo not given)	?	-2%	nt	1µM*	nt	nt
ON=C1c2cc(OCCN3CCCCC3)ccc2-c2ccc(OCCN3CCCCC3)cc21	?	-8%	-2%	8.9µM*	-4%	-5%
O=C(Nn1c(C2CCCCC2)nc2ccccc2c1=O)c1cc(Cl)ccc1[N+](=O)[O-]	i	-6%	4%	2%	-12%	9%
Cc1ccc(NC(=O)CSc2nc3ccc(NC(=O)c4cccs4)cc3s2)c(C)c1	-6%	nt	-6%	-18%	nt	nt
COc1ccccc1NS(=O)(=O)c1ccc(C(=O)N2CCCC(C(F)(F)F)C2)cc1 (stereo not given)	nt	-2%	0%	nt	47%	-7%
CCC1CN(CCNC(=O)c2ccc(C#CC(C)(C)O)cc2)Cc2cc(OC)ccc2O1 (stereo not given)	-15%	nt	nt	-8%	nt	nt
Cc1nc2ccccn2c1C(=O)N/N=C/c1ccc([N+](=O)[O-])cc1	-10%	-6%	-1%	-3%	-8%	0%
CC(C)C(NS(C)(=O)=O)c1nnc2n1CCN(Cc1ccc(Cl)cc1)CC2 (stereo not given)	-22%	nt	nt	-11%	nt	nt
CN1CCN(Cc2nc3ccccc3c(=O)n2Cc2nc(-c3ccc([N+](=O)[O-])cc3)cs2)CC1	10µM*	?	-9%	10µM*	216%	-13%
COc1ccc(C(C#N)=C2C=C(Cl)C(=NO)C=C2Cl)cc1	?	22µM*	nt	?	nt	nt
CCOC(=O)C(=Cc1ccc(Br)cc1)C(=O)OCC	?	16%	-17%	14µM*	-11%	-4%
Cc1nonc1CN(C)C(=O)C1CC12CCN(C(=O)/C=C/c1cccc(Cl)c1)CC2 (stereo not given)	0%	nt	nt	-10%	nt	nt
CCC1CN(CC(=O)NC(c2ccccn2)C(F)(F)F)Cc2cc(OC)ccc2O1 (stereo not given)	-12%	nt	nt	4%	nt	nt
O=c1nc(Nc2ccc(OCc3ccccc3)cc2)sc2ncccc12	0.79µM*	-1%	-12%	6%	-11%	0%
COc1ccc2[nH]c(C)c(CCN(Cc3cccs3)C(=S)Nc3cccc(F)c3)c2c1	?	-8%	3%	-18%	45µM*	-1%
CCOC(=O)c1ccc(NC(=O)c2ccc(NS(C)(=O)=O)cc2)cc1	-16%	9%	?	-11%	-42%	-2%
Cc1cccc(C(=O)NCc2nc(-c3cccc(NC(=O)c4ccoc4C)c3)oc2C)n1	-14%	nt	nt	-10%	nt	nt
CCOC(=O)C(C)Oc1cccc2c(=O)n(CC(=O)NCc3ccc4c(c3)OCO4)ccc12 (stereo not given)	100µM*	4%	-7%	?	22%	-8%
O=C(N/N=C/c1c[nH]c2ccccc12)c1ccc(Br)cc1	-21%	55%	-11%	-22%	20µM*	-8%
SMILES	VACV mCherry inh	AMA1 RON2 block	AmpC detergent	VACV Venus inh	AmpC inh no detg	SARS PLP yeast
Cc1nnc(N2CCN(C(=O)Nc3cc(F)ccc3F)CC2)c2nn(-c3ccc(Cl)cc3)c(C)c12	11µM*	nt	-6%	?	nt	nt
COc1ccccc1N1CCN(/N=C/c2ccc([N+](=O)[O-])cc2)CC1	nt	-11%	-3%	nt	-6%	18%
O=C(C1=C[C@@H]2[C@H]3C(=O)N(c4cccc(Cl)c4)C(=O)[C@H]3[C@@H](C(=O)c3ccc(Cl)cc3)N2C=C1)c1ccccc1	i	9%	-10%	58%	13µM*	9%
O=C(NCCCN1CCCC1=O)c1cc2nc(-c3ccco3)cc(C(F)(F)F)n2n1	-4%	-10%	-4%	-16%	0%	22µM*
Cc1ccc(N/N=C(\C#N)C(N)=S)c(C)c1	-2%	-1%	1%	-6%	3.5µM*	-137%
O=C1C(=Cc2cn(-c3ccccc3)nc2-c2ccc(OCc3ccccc3)cc2)SC(=S)N1CCS(=O)(=O)O	-3%	-9%	nt	4%	nt	nt
C#CCOCCOCCOCCNc1nc(N2CCN(C(=O)CCCCCCCCCCNC(=O)[C@H](CCCCN)n3cc(C[C@@H](C)CC)nn3)CC2)nc(N2CCN(C(=O)CCCCCCCCCCNC(=O)[C@@H]([C@H](C)O)n3cc(C)nn3)CC2)n1	11µM*	?	1%	7.9µM*	298%	-16%
Cc1nc2cc(NC(=O)[C@@H]3C[C@@H](Sc4ccccn4)CN3Cc3ccccc3)ccc2s1	-14%	nt	nt	-4%	nt	nt
O=C(/C=C/c1cccc(Cl)c1)c1ccc([N+](=O)[O-])o1	10µM*	-29%	?	10µM*	-29%	5%
Cc1ccc(C(=O)Nc2cccc(-c3nc(CNC(=O)C4(C)CC4)c(C)o3)c2)s1	-13%	nt	nt	-15%	nt	nt
CCN(Cc1ccncc1)Cc1ccc2c(c1)CN(C(=O)c1ccccc1-n1cccn1)CCO2	-6%	nt	nt	0%	nt	nt
Cc1ccc(OCCn2cc(C(=S)N3CCCC3)c3ccccc32)cc1C	4µM*	24%	4%	-25%	-26%	0%
O=C(N/N=C/c1ccccc1C(=O)O)c1cccc(S(=O)(=O)Nc2cc(Cl)ccc2Cl)c1	-22%	9%	-7%	1%	13µM*	0%
COc1cc(C2c3cc4c(cc3C(O)C3COC(=O)C23)OCO4)cc(OC)c1O (stereo not given)	14µM*	nt	nt	?	nt	nt
Cc1onc(-c2ccccc2)c1C(=O)NC(=S)NNC(=O)c1ccco1	-20%	126%	-9%	-11%	-57%	0%
Cc1ccc(CN2CCc3nnc(C(NS(C)(=O)=O)C(C)C)n3CC2)cc1C (stereo not given)	-24%	nt	nt	-15%	nt	nt
O=C1NC(=O)N(CCc2ccc(F)cc2)C(=O)/C1=C/c1ccco1	29%	-13%	?	37%	18µM*	6%
Cc1ccc(CNc2nc(C)c(-c3ccn(CCN4CCOCC4)n3)s2)o1	-4%	nt	nt	4%	nt	nt
